“And” between values parts separate entries of the source, which are not always exact repeats. Equal values may be shown once. This is part of a sample that, as a whole, favours compounds with a hit. Of some 83,000 tested, about 20% had one in any assay.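 Interpretation: 100, growth as untreated; towards 0, rising growth inhibition; 0, no net growth; 0 to -100, cell death. Compounds scoring below 10 were considered active.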 The source made the active and inactive calls.

Among the test systems are T-47D breast; BT-549 breast; MDA-MB-435 melanoma; SW-620 colon; MCF7 breast; HCT-116 colon; HCC-2998 colon; KM12 colon.
What all share (assay): NCI-60 one-dose screen, 48 h (100 = growth as untreated, 0 = no growth, -100 = all killed)
What all share (details): 10 µM unless noted

In the case of `Cc1ccc(C(=O)c2ccc(CC(=O)N=Nc3c(O)[nH]c4ccc(OC(F)(F)F)cc34)n2C)cc1`, the growth was 74.5% (inactive) in the assay on T-47D breast; 95.3% (inactive) with BT-549 breast; 97.9% (inactive) with MDA-MB-435 melanoma; 95.7% (inactive) in the assay with SW-620 colon; 91.5% (inactive) in the assay on MCF7 breast; 97% (inactive) with HCT-116 colon. The growth in the assay on HCC-2998 colon is 119% (inactive); with KM12 colon, 94% (inactive).
In the case of `Cc1ccc(-c2nc3nc(-c4ccccc4)nc(N4CCCNCC4)c3o2)cc1`, the growth is -45% (active) in the assay on T-47D breast; 18% (inactive) in the assay with BT-549 breast; -83.1% (active) in the assay with MDA-MB-435 melanoma; -57.5% (active) in the assay with SW-620 colon; -78.4% (active) in the assay on MCF7 breast; -71.4% (active) in the assay with HCT-116 colon. In addition, the growth with HCC-2998 colon is -74.9% (active); in the assay on KM12 colon, -92.3% (active).
As for `CC12OC(CC(O)C1O)n1c3ccccc3c3c4c(c5c6ccccc6n2c5c31)C(=O)N(CCN1CCOCC1)C4=O` (centres undefined), the growth in the assay with T-47D breast was -5.19% (active); in the assay with BT-549 breast, 22.6% (inactive); in the assay with MDA-MB-435 melanoma, 21.7% (inactive); in the assay on SW-620 colon it was 16% (inactive); in the assay with MCF7 breast it was 4.28% (active); in the assay on HCT-116 colon, 14.1% (inactive). Moreover, the growth in the assay with HCC-2998 colon is 6.48% (active); in the assay on KM12 colon it was 14.6% (inactive).
Take `O=C1c2cc3c(cc2-c2c1c1ccc(Cl)cc1c(=O)n2CCCn1ccnc1)OCO3`: the growth with T-47D breast is -0.548% (active); in the assay on BT-549 breast it was -20.3% (active); in the assay on MDA-MB-435 melanoma, -58.8% (active); in the assay on SW-620 colon it was 1.05% (active); in the assay on MCF7 breast, -9.33% (active); with HCT-116 colon, -23% (active). The values for the growth in the assay on HCC-2998 colon and in the assay with KM12 colon were 15% (inactive) and 1.36% (active), respectively.
For `NS(=O)(=O)c1ccc(C(=O)N=Nc2c(O)[nH]c3c(F)cccc23)cc1`, the growth is 97% (inactive) in the assay with T-47D breast; 99.7% (inactive) in the assay with BT-549 breast; 107% (inactive) in the assay on MDA-MB-435 melanoma; 100% (inactive) in the assay with SW-620 colon; 96.4% (inactive) in the assay with MCF7 breast; 103% (inactive) with HCT-116 colon. Besides, the results for the growth with HCC-2998 colon and with KM12 colon were 106% (inactive) and 107% (inactive), respectively.
For `CS(=O)(=O)Nc1cc(-c2ccc3ncnc(Nc4ccc(F)c(Cl)c4)c3c2)cnc1Cl`, the growth is -7.45% (active) in the assay on T-47D breast; -21.7% (active) in the assay on BT-549 breast; 9.94% (active) in the assay on MDA-MB-435 melanoma; 13.8% (inactive) with SW-620 colon; 5.44% (active) with MCF7 breast; 1.28% (active) in the assay on HCT-116 colon. For the same molecule, the growth in the assay with HCC-2998 colon was 16.1% (inactive); with KM12 colon it was 7.66% (active).
For `Cc1nc(Nc2ncc(C(=O)Nc3c(C)cccc3Cl)s2)cc(N2CCN(CCO)CC2)n1`, the growth in the assay on T-47D breast was 40.8% (inactive) and -2.8% (active); in the assay on BT-549 breast, 55.3% (inactive) and 32.2% (inactive); with MDA-MB-435 melanoma, 62.6% (inactive) and 27.1% (inactive); in the assay on SW-620 colon it was 103% (inactive) and 52.6% (inactive); with MCF7 breast, 66.1% (inactive) and 54.4% (inactive); with HCT-116 colon, 40.7% (inactive) and 2.99% (active). The growth is 110% (inactive) and 81% (inactive) in the assay on HCC-2998 colon; 81.3% (inactive) and 28.1% (inactive) in the assay on KM12 colon.
With `C[C@@H]1CC[C@@H]2[C@@H]1[C@H](OC(=O)/C=C/c1ccccc1)[C@]1(c3ccccc3)C[C@@H](NC(=O)CO)[C@@]2(C)O1`, the growth in the assay on T-47D breast was 93.3% (inactive); in the assay with BT-549 breast, 114% (inactive); in the assay on MDA-MB-435 melanoma, 100% (inactive); with SW-620 colon, 104% (inactive); with MCF7 breast it was 79.4% (inactive); in the assay with HCT-116 colon it was 100% (inactive). Further, the growth in the assay with HCC-2998 colon is 104% (inactive); in the assay on KM12 colon, 94.8% (inactive).
For `COc1cc2cc(NCc3ccncc3)nc(C)c2cc1OC`, the growth in the assay with T-47D breast is 71.2% (inactive); in the assay with BT-549 breast, 77.9% (inactive); in the assay with MDA-MB-435 melanoma it was 106% (inactive); in the assay with SW-620 colon, 107% (inactive); in the assay on MCF7 breast it was 93.4% (inactive); with HCT-116 colon, 93.1% (inactive). Moreover, the results for the growth in the assay on HCC-2998 colon and with KM12 colon were 106% (inactive) and 109% (inactive), respectively.
As for `COc1ccc(C/C(C)=C(\c2ccc(O)cc2)c2ccc(OCCCN(C)C)cc2)cc1`, the growth in the assay on T-47D breast is 72.6% (inactive); in the assay with BT-549 breast, 108% (inactive); in the assay with MDA-MB-435 melanoma, 101% (inactive); in the assay with SW-620 colon, 95.2% (inactive); in the assay with MCF7 breast it was 41.1% (inactive); in the assay on HCT-116 colon, 80.8% (inactive). Moreover, the results for the growth with HCC-2998 colon and with KM12 colon were 104% (inactive) and 93% (inactive), respectively.
Turning to `CCCCCCCC/C=C\CCCCCCCCOc1ccccc1CC(=O)NCC[N+]1(C)CCOCC1`, the growth was 84.4% (inactive) in the assay with T-47D breast; 82.3% (inactive) in the assay with BT-549 breast; 95.8% (inactive) in the assay with MDA-MB-435 melanoma; 81.7% (inactive) in the assay on SW-620 colon; 82.2% (inactive) with MCF7 breast; 71.8% (inactive) with HCT-116 colon. Besides, the growth in the assay on HCC-2998 colon is 45.4% (inactive); in the assay with KM12 colon, 47.3% (inactive).
Consider `CC(=O)c1nn(-c2ccccc2)/c(=N/N=Cc2cn(-c3ccccc3)nc2-c2cc3ccccc3oc2=O)s1`, for which the growth in the assay on T-47D breast was 89.1% (inactive); in the assay on BT-549 breast, 105% (inactive); with MDA-MB-435 melanoma, 103% (inactive); with SW-620 colon it was 104% (inactive); in the assay with MCF7 breast it was 91.5% (inactive); in the assay on HCT-116 colon, 97.6% (inactive). The growth with HCC-2998 colon is 108% (inactive); with KM12 colon, 106% (inactive).
`Cn1cc(-c2csc(-c3cn(CCOC(N)=O)c4ccccc34)n2)c2cccnc21`: the growth in the assay on T-47D breast is 45.8% (inactive); in the assay on BT-549 breast, 79.5% (inactive); with MDA-MB-435 melanoma it was 8.15% (active); in the assay with SW-620 colon, 67.9% (inactive); in the assay with MCF7 breast it was 58.2% (inactive); in the assay on HCT-116 colon, 86.5% (inactive). Besides, the growth was 90.4% (inactive) in the assay with HCC-2998 colon and 67% (inactive) in the assay on KM12 colon.

(Values after PubChem BioAssay (NCI).)
